Consider 3 molecules from PubChem BioAssay.

The nature of test [1]: antimalarial activity against Dd2 strain (AID 2302;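 active = growth inhibition above 50% at the single 2 µM test dose, taken to imply half-maximal potency below 2 µM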;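 note: 0% = DMSO untreated growth and 100% = chloroquine plus artemisinin killed control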). To be noted: P. falciparum Dd2 in RBCs, LDH growth readout, 72 h; at 2 µM; stronger effect = higher value.
Test [2] in a line: human hepatoma cell viability loss – ATP luminescence, cytotoxicity control for P. falciparum antimalarial project, primary screen (AID 2303;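 active = inhibition above 50%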;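 note: 0% = DMSO wells and 100% = digitonin-killed cells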). Particulars: HepG2 viability, 24-48 h, at 10 µM, stronger effect = higher value.
The target in test [3] is L-lactate dehydrogenase (Plasmodium falciparum (isolate CDC / Honduras)) (UniProt Q27743). The experiment in a line: PfLDH activity inhibition – cell lysate, 3D7 strain, counter-screen for P. falciparum growth inhibition project (AID 2304).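 Note: 0% = vehicle and 100% = reference inhibitor.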 Particulars: P. falciparum 3D7 crude extract, LDH APAD/NBT absorbance; at 2 µM; stronger effect = higher value.
Sequence of L-lactate dehydrogenase (Plasmodium falciparum (isolate CDC / Honduras)) (Q27743 whole entry, looked up): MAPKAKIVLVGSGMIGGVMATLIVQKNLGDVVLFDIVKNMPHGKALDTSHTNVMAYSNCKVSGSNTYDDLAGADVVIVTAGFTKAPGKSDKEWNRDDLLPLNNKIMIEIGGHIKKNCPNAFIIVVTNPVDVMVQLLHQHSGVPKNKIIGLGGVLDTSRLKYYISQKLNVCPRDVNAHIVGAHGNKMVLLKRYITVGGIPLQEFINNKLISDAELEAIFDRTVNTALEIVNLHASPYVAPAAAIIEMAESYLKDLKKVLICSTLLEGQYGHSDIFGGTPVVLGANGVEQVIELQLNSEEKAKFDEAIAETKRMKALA
Test [4] can be described thus: inhibition of 3D7 malaria parasite growth – strain 3D7 (AID 2306).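 Note: 0% = DMSO wells and 100% = chloroquine plus artemisinin control wells.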 To be noted: P. falciparum 3D7 erythrocytic growth, LDH absorbance, 72 h; at 2 µM; stronger effect = higher value.
Test [5] deals with Calcium-dependent protein kinase 1 (Plasmodium falciparum (isolate 3D7)) (UniProt P62344). The test can be described thus: PfCDPK1 kinase inhibitors, biochemical, TCAMS library (AID 1159585; cut-off not given, nearly all actives have IC50 up to about 0.98 µM;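 note: inhibitors leave more ATP so luminescence rises with inhibition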). Particulars: recombinant PfCDPK1, Kinase-Glo ATP depletion luminescence. (Kinase-Glo measures the ATP left after a reaction by luminescence.)
Sequence of Calcium-dependent protein kinase 1 (Plasmodium falciparum (isolate 3D7)) (P62344 whole entry, looked up): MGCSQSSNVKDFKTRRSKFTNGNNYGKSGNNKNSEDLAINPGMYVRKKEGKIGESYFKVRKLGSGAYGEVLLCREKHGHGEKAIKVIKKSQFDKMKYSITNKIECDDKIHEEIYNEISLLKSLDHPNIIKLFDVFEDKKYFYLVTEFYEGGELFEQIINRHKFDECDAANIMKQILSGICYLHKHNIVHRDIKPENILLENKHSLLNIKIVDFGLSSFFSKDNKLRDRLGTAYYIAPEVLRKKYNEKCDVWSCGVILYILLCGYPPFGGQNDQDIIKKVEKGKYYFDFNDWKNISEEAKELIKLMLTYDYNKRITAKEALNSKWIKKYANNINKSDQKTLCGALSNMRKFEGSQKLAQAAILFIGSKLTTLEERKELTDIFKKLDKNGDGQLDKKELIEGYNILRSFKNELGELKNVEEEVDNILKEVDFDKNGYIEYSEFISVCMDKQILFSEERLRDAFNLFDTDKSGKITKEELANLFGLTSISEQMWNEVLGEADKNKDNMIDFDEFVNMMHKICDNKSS
Test [6] addresses Plasmodium falciparum protein kinase 6 (PK6, PF3D7_1337100) (UniProt Q8IDW1). The experiment in a line: PfPK6 kinase inhibitors, biochemical, TCAMS library (AID 1159586). Particulars: recombinant PfPK6, Kinase-Glo ATP depletion luminescence.
The target of test [7] is Protein kinase 7 (PK7), Plasmodium falciparum 3D7 (PF3D7_0213400) (UniProt Q7YTF7). The experiment in a line: inhibition of Plasmodium PK7 catalytic activity – biochemical, TCAMS antimalarial set, Kinase-Glo luminescence (AID 1159587). To be noted: recombinant PfPK7, Kinase-Glo ATP depletion luminescence.
Sequence of Protein kinase 7 (PK7), Plasmodium falciparum 3D7 (PF3D7_0213400) (Q7YTF7 1-343): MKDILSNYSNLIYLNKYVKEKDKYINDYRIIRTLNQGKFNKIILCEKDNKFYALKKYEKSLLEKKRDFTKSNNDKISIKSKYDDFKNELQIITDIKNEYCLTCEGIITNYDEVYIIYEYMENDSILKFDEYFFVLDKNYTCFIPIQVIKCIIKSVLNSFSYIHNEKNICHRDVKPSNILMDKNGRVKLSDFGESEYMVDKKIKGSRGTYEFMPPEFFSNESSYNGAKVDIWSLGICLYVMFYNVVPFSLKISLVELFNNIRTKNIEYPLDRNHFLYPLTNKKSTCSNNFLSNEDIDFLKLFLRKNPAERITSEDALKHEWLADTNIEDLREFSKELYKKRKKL
Test [8] has as its target Calcium-dependent protein kinase 4 (Plasmodium falciparum (isolate 3D7)) (UniProt Q8IBS5). The experiment in a line: PfCDPK4 kinase inhibitors, biochemical, TCAMS library (AID 1159588; cut-off not given, nearly all actives have IC50 up to about 0.91 µM). Particulars: recombinant PfCDPK4, Kinase-Glo ATP depletion luminescence.

A number with no mark means an inactive call. For part of these data: Results with a measured potency or affinity are listed apart. Active and inactive are the calls of the source. Unless noted, the rule behind the calls is not given here.

Sequence of Plasmodium falciparum protein kinase 6 (PK6, PF3D7_1337100) (Q8IDW1 1-305): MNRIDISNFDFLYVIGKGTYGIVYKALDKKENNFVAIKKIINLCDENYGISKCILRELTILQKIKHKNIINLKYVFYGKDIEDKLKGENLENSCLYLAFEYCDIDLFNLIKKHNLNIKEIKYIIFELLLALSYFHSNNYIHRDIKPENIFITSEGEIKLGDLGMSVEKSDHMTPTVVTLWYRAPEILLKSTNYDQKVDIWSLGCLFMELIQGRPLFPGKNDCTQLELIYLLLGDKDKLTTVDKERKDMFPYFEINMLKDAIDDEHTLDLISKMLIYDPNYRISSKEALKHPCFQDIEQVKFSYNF
Sequence of Calcium-dependent protein kinase 4 (Plasmodium falciparum (isolate 3D7)) (Q8IBS5 whole entry, looked up): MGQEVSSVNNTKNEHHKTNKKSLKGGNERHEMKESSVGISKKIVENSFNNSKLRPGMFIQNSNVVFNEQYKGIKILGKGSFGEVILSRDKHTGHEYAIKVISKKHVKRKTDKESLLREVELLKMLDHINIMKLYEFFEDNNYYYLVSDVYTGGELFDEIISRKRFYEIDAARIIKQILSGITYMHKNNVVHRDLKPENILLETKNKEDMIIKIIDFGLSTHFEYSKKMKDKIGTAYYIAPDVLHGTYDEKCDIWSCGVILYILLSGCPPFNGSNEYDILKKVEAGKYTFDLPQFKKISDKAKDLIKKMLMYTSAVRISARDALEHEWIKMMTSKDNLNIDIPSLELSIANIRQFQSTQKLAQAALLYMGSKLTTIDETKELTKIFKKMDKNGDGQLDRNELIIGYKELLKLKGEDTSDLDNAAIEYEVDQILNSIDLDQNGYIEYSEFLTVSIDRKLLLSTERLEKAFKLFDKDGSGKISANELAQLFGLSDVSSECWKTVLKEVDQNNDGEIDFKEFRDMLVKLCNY

As usually defined, the inhibition is the relative decrease from the control value, in per cent. Take `CCc1ccc(CN2CCC(NC(=O)c3ccc(-c4ccccc4F)s3)CC2)cc1`: the growth inhibition in test [1] is 12%; in test [4], 80% (active). Further, the figures for the inhibition in test [2] and in test [3] were 35% and 2%, respectively. In addition, the result in test [5], in test [6], in test [7] and in test [8] was inactive.
On to `Nc1cccc(CNCc2ccc(-c3cccc(-c4nc5ccc(F)cc5[nH]4)c3)cc2)c1`, for which the results for the growth inhibition in test [1] and in test [4] were 94% (active) and 101% (active), respectively. In addition, the inhibition was 36% in test [2] and -3% in test [3]. In addition, the result in test [5], in test [6], in test [7] and in test [8] was inactive.
On to `CC1(C)S(=O)(=O)CC(O)CS1(=O)=O`, for which the growth inhibition was 9% in test [1] and 98% (active) in test [4]. In addition, the figures for the inhibition in test [2] and in test [3] were 8% and 3%, respectively. Moreover, the result in test [5], in test [6], in test [7] and in test [8] was inactive.
